From the supplement of paper PMC7530171
± gives the standard deviation.

Columns and labels:
[1] = tested on: THP-1; experiment: THP-1 cell loss relative to DMSO control; higher = more host cell loss (toxicity); extreme values may be limits of the assay; conditions: 10 µM; 4 days; infection: M. tuberculosis H37Rv
Procedure: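 OICR kinase inhibitor library screened in duplicate at 10 uM against M. tuberculosis-infected THP-1 macrophages, 4 days at 37 C. THP-1 cell loss (cytotoxicity or loss of adherence) was quantified from Hoechst-stained nuclei counts by high-content imaging and normalised to the 1% DMSO control; 100 = complete loss of host cells.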

[2] = tested on: THP-1 macrophages infected with Mycobacterium tuberculosis H37Rv; experiment: intracellular M.tb growth inhibition relative to DMSO (0) and 4 uM bedaquiline (100); higher = stronger inhibition of intracellular bacterial growth; conditions: 10 µM; 4 days
Procedure: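 OICR kinase inhibitor library screened in duplicate at 10 uM against THP-1 macrophages (PMA-differentiated) infected with M. tuberculosis H37Rv-pTEC27 (tdTomato RFP), 4 days at 37 C. Rows with complete host cell loss (placeholder inhibition 0, cell loss 100) were removed.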

SMILES	THP-1 cell loss [1]	intracellular M.tb growth inhibition [2]
O=C(Nc1nc2ccccc2n1CCN1CCOCC1)c1cccc([N+](=O)[O-])c1 [IRAK-1/4 Inhibitor I]	2.5 ± 3.5%	13.1 ± 7.2%
CN(C)CC(C)(C)CNc1nn2c(-c3ccccc3)nnc2cc1C1CCC1	18.4 ± 1.3%	-56.3 ± 120%
CNC(=O)c1ccccc1Sc1ccc2c(/C=C/c3ccccn3)n[nH]c2c1 [Axitinib]	14.9 ± 11%	
CNc1cc2c(Nc3cccc(Br)c3)ncnc2cn1	78.2 ± 5.8%	30.2 ± 36%
Cc1cc(Nc2cc(N3CCN(C)CC3)nc(/C=C/c3ccccc3)n2)n[nH]1	70.7 ± 19%	
NC(=O)c1ccc2[nH]ccc2c1	50 ± 71%	10.6 ± 2.2%
CC[C@@H]1C(=O)N(C)c2cnc(Nc3ccc(C(=O)NC4CCN(C)CC4)cc3OC)nc2N1C1CCCC1	100%	
CC#CC(=O)Nc1cc2c(Nc3ccc(F)c(Cl)c3)ncnc2cn1	89.9 ± 14%	-68.3 ± 97%
CC1=C(C(=O)Nc2cc3cn[nH]c3cc2F)C(c2ccc(C(F)(F)F)cc2)CC(=O)N1 (centres undefined)	0%	
Nc1[nH]nc2nc3ccccc3nc12	3.97 ± 5.6%	0.53 ± 68%
N#CC[C@H](C1CCCC1)n1cc(-c2ncnc3[nH]ccc23)cn1	26.3 ± 7.9%	-157 ± 220%
Cc1[nH]c(/C=C2\C(=O)Nc3ccccc32)c(C)c1CCC(=O)O	5 ± 7.1%	6.44 ± 30%
COc1nccc(-c2c(-c3ccc(F)cc3)ncn2C2CCC(O)CC2)n1 (centres undefined)	1.08 ± 1.5%	
COc1ccc2c3n(c(=NC(=O)c4cccnc4)nc2c1OC)CCN3	32.5 ± 0.91%	
O=C1c2ccc(O)c(O)c2C(=O)c2c(O)ccc(O)c21 [Quinalizarin]	4.66 ± 6.6%	
Cc1cc(C)c(/C=C2\C(=O)Nc3ccccc32)[nH]1	34.2 ± 39%	
